# SW480 rereplic: A quantitative high throughput screen for small molecules that induce DNA re-replication in SW480 colon adenocarcinoma cells. SW480 DNA re-replication, Hoechst DNA content imaging, 48 h. Potency, µM (doses to about 46.1 µM), hits mostly activators. 340,000 compounds, 1.8% hits; further: nearly all actives have a fitted effect of over 55% in size
#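 Treated cells incubate 48 hr (37 C, 5% CO2), are stained 40 min with Hoechst, and nuclear fluorescence is enumerated; a rise in nuclei with high DNA signal marks re-replication.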
# RORgamma inh: qHTS for inhibitors of ROR gamma transcriptional activity. AID 2551, 2010. Potency, µM (top dose mostly 53.6 µM), most hits filed as inhibitors. Drosophila S2 Gal4-RORgamma UAS-luciferase reporter, 20 h. 310,000 compounds, 5.4% hits; further: nearly all actives have a fitted effect of over 60% in size
# Target sequence (P51450 whole entry, looked up, the tested form may be a part): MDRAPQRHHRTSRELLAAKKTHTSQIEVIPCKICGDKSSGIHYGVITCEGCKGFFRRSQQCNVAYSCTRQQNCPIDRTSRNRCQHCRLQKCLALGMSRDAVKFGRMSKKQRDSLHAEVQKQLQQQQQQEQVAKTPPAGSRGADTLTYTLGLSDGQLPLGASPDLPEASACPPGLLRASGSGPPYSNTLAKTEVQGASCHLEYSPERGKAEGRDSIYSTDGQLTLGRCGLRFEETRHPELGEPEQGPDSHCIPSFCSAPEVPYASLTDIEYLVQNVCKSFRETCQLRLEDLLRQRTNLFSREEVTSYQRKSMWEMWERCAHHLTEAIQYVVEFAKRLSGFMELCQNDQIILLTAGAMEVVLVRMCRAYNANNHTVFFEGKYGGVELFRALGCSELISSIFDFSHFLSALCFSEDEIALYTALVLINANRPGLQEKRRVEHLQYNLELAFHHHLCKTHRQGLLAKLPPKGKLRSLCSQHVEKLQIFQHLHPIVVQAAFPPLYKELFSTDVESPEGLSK
#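 Luciferase reporter read in Schneider cells carrying Gal4-RORγ (mouse) and UAS-Photinus luciferase; cells given compound 1 h before 700 uM copper sulfate induction, then incubated 20 h at ambient temperature.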
# IL1B secr inh: qHTS for Inhibitors of Inflammasome Signaling: IL-1-beta AlphaLISA Primary Screen. activity change, % at 57.5 µM. AID 743279, 2014. 360,000 compounds, 4.7% hits. THP-1 LPS/ATP IL-1B secretion, AlphaLISA, 16 h; stronger effect = lower value; in the data active means activity change below about -50%; inconclusive means mostly about -30% to -49%
#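 Secreted IL-1B measured by AlphaLISA bead assay after 16 h compound exposure of THP-1 cells; compounds (final up to 57.5 uM) added 1 h before LPS (250 ng/mL) and ATP (1.25 mM) stimulation; lower signal means less secretion.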
# VP16 counter: VP16 counterscreen qHTS for inhibitors of ROR gamma transcriptional activity. Drosophila S2 Gal4-VP16 UAS-luciferase, luminescence, 20 h. Potency, µM (series often up to 53.6 µM), actives largely listed as inhibitors. 310,000 compounds, 3.5% hits. AID 2546, 2010;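 further: Gal4-VP16 expression switched on by copper sulfate through the metallothionein promoter; nearly all actives have a fitted effect of over 50% in size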
# MCF10A rerep: A quantitative high throughput screen for small molecules that induce DNA re-replication in MCF 10a normal breast cells; MCF 10A DNA re-replication, Hoechst nuclear intensity, 48 h; Potency, µM (titrated, usually from 46.1 µM), usual class: activators; 350,000 compounds, 2.9% hits; further: nearly all actives have a fitted effect of over 50% in size
# Numbers stand for hits; n = inactive; u = inconclusive; x = no result shown; [ ] = dose if it differs, or a comment. Compounds with a hit are over-represented: about 11% of the library has one in this group of screens. Unless noted, the call rests on the fitted dose curve; in most records, active means well fitted curve in the direction sought with a large enough effect; inconclusive means small, poorly fitted or top-dose-only effect, or another doubt; inactive means no such curve, though single readings can be large; an effect the other way counts as inactive or inconclusive.
SMILES,SW480 rereplic,RORgamma inh,IL1B secr inh,VP16 counter,MCF10A rerep
CCC(CC)C(=O)Nc1ccc(Sc2ccc([N+](=O)[O-])cc2)cc1,n,n,-64,u,u
CC(=O)COc1ccc2c(-c3ccccc3)cc(=O)oc2c1C,n,n,n,n,n
O=C(NCC1CCCO1)C(C(=O)c1ccccc1)n1ccccc1=O (configuration not stated),n,n,n,n,n[0.0737 µM]
COc1ccc(NC(=O)c2nc[nH]c2C(=O)N2CCN(c3ccccc3)CC2)cc1,u,5.62µM,n,11.2µM,n
C=C1c2cccc(C(F)(F)F)c2O[C@H](C(=O)OCC)C1OC (mixture of isomers),x,n,x,n,x
CC(C)(C)C(=O)NC(Nc1cccc2cccnc12)C(Cl)(Cl)Cl (configuration not stated),23.1µM,n,n,u,20.6µM
CCOc1ccc(NC(=O)c2ccc(NC(=O)c3ccccc3Br)cc2)cc1,n,x,n,x,u
CCOC(=O)c1c(C)[nH]c(C)c1C(=O)COC(=O)/C=C/c1ccc(OC(F)F)cc1,u,n,-54,n,u
COc1ccc(CN2CCN(C(=O)c3cccs3)CC2)cc1,u,n,-87,n,n
O=C1N/C(=N/c2ccccn2)SC1Cc1ccccc1 (configuration not stated),u,0.891µM,n,2.51µM,n
c1ccc(-c2csc(Nc3ccccn3)n2)cc1,n,u,-55,u,n
O=c1cc(-c2ccccc2Cl)oc2ccc([N+](=O)[O-])c(O)c12,n,n,n,n,0.366µM
O=C(Nc1ccc(-c2cnco2)cc1)c1ccccc1,n,n,-71,n,n
Cc1c(NC(=O)/C(C#N)=C/C2CC=CCC2)c(=O)n(-c2ccccc2)n1C (configuration not stated),n,n,n,n,n
CN(C(=O)Cc1c[nH]c2ccccc12)C(C(=O)Nc1ccc2c(c1)OCO2)c1ccccc1 (configuration not stated),n,n,-66.7,n,n
COc1ccc(C(CNC(=O)COc2ccc(F)cc2Br)N2CCCC2)cc1 (configuration not stated),n,n,-54.3,u,n
OCCC1CN(Cc2cnc(-c3ccc(Cl)cc3)nc2)CCN1C1CCCC1 (configuration not stated),n,n,-73.0,n,n
CC(C)c1ccc(NC(=S)N2CCCC(c3ccc(F)cc3)=N2)cc1,n,11µM,n,n,n
O=C(Nc1ccc(F)cc1)C(c1cccc(F)c1)N1CCN(C(=O)c2ccco2)CC1 (configuration not stated),x,x,n,x,x
Oc1nc(Nc2ccc(F)cc2)sc1/C=C1\C=Nc2ccccc21,u,u,-78,n,21µM
CCOc1ccc(C(NC(=O)c2ccco2)c2ccc(OC)c(OC)c2)cc1 (configuration not stated),u,n,n,n,3.7µM
O=C1OCC/C1=C1/NCCNC1=O,x,x,n,x,x
COc1ccc(OC)c(-c2nnc3n2N=C(c2ccc(OC)c(OCC4CC4)c2)CS3)c1,2.3µM,x,x,x,u
COc1cccc2c1C(=O)c1c(O)c3c(c(O)c1C2=O)C[C@](O)(C(C)=O)C[C@H]3O[C@@H]1C[C@@H](N)[C@@H](O)[C@@H](C)O1,n,x,u,x,n
Cc1ccc(OCCN(C)C(=O)C2CCC(=O)N(CCCN3CCCC3=O)C2)cc1 (configuration not stated),n,n,n,n,n
SMILES,SW480 rereplic,RORgamma inh,IL1B secr inh,VP16 counter,MCF10A rerep
Cc1ccc2c(Cl)c(C)c(N3CCOCC3)nc2n1,n,x,n,x,n
Cc1ccc(CNc2ccc3c(c2)OCO3)cc1,23.1µM,n,-93.2,n,23.1µM
O=C(N/N=C/c1ccc2cccnc2c1)c1ccco1,n,u,n,11.2µM,n
CCn1c(SCc2ccccc2Cl)nc2ccccc21,n,10µM,n,n,u
O=C1C2C3c4ccccc4C(c4ccccc43)[C@@H]2c2nc3ccccc3n21 (some centres not stated),n,11µM,n,n,n
Cc1cc(=O)n2nc(N3CCC(C(=O)Nc4cccc(Cl)c4C)CC3)sc2n1,n,n,n,n,n
CC(C)CC(=O)O/N=C1\C(=O)N(c2ccccc2)c2ccccc21,n,n,-64.1,n,n
O=C(NCc1ccc(F)cc1)C1CCC(CNS(=O)(=O)c2cccs2)CC1 (configuration not stated),n,n,n,n,n
Cc1ccc(CCN2C(Nc3ccccc3)=NC[C@@H]2C)cc1,n,x,n,x,n
COc1ccc(-c2csc(NC(=S)NC(=O)c3ccc(S(=O)(=O)N(C)C)cc3)n2)cc1OC,n,2.8µM,n,u,n
Cc1ccc(OCc2nc3ccccc3[nH]2)cc1,n,u,u,u,n
CCn1c(C)nc2cc(C(=O)N/N=C/c3ccccc3)ccc21,n,n,n,u,n
O=C(NCc1ccccc1)c1ccc2ccccc2n1,n,n,n,n,n
COc1ccc(Nc2nc(C)c(C(C)=O)s2)cc1,x,x,n,x,x
CSc1nc2ncc(C#N)cn2n1,n,n,n,n,n
O=C1NC[C@H](CCCCN2C[C@H](Cc3ccccc3)N(CCC3CCCCC3)C(=O)C2=O)N(CCc2ccc(O)cc2)C1=O,x,x,n,x,x
O=C(c1ccc(C(F)(F)F)cc1)C1CCCN(Cc2cccn2-c2ncccn2)C1 (configuration not stated),n,n,-73,n,n
O=C(Nc1nnc(-c2ccc3c(c2)CCCC3)o1)C1CCCCC1,n,u,n,n,n
Cc1cc(NC(=O)COc2ccccc2C)ccc1NC(=O)c1cccs1,n,n,-62,n,n
Oc1ccccc1C(=S)N1CCN(c2cccc(Cl)c2)CC1,n,n,-96.8,n,n
Cc1ccsc1/C=N/Nc1ncc(Cl)cc1Cl,u,7.1µM,n,5µM,n
Cc1cc(N/N=C/c2ccc(N(C)C)cc2)c2ccccc2n1,u,15.8µM,n,u,u
CC1CCC(C(=O)NC(C(=O)NCCN2CCC(C)CC2)C(C)C)CC1 (configuration not stated),n,n,n,n,n
Cn1c2ccccc2c(=O)c2ccc(C#Cc3ccccn3)cc21,n,11µM,n,16µM,u
Cc1ccc(S(=O)(=O)n2c(CN3CCCC(C)C3)nc3ccccc32)cc1 (configuration not stated),n,n,-51,n,n
COc1ccc(OC(F)(F)F)cc1CC1(C)C(=O)Nc2ccc(-c3ccsc3)cc21 (configuration not stated),x,x,n,x,x
Cc1ccc2oc(-c3ccc(C)c(NC(=S)NC(=O)c4cccs4)c3)nc2c1,n,7.08µM,n,7.08µM,10.3µM
